Results: PubChem BioAssay AID1159580 (chemical genetic matrix, 2015)
“And” between values parts separate entries of the source, which are not always exact repeats. Equal values may be shown once. In all, about 5,500 compounds went through this assay and about 2,000 (36%) were called active. About 18% were inconclusive and are not listed. Cut-off read from the data, not from the text of the source: active = normalized growth mostly below about 0.91 (no sharp cut-off); inconclusive = no clear call, values can overlap the other calls; inactive = mostly above about 0.92. This is one part of the list.

Assay: chemical genetic growth profiling, strain panel (AID 1159580);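 note: tested at 20 µM; growth read once vehicle control cultures reached saturation at 30 °C; 1 = growth at the plate median or of vehicle wells; lower values mean less growth of the strain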
Details: S. cerevisiae deletion strains, growth OD

Measured: normalized growth

COc1cc2c(cc1OC)C1Cc3ccc(OC)c(OC)c3CN1CC2 (stereo unspecified)
inactive: locus YAL021C, strain ccr4, hits give low values 0.983 | locus YAL026C, strain drs2, hits give low values 0.972 | locus YAL030W, strain snc1, hits give low values 0.983 | locus YBL061C, strain skt5, hits give low values 0.976 | locus YBR009C, strain hhf1, hits give low values 0.972 | locus YBR021W, strain FUR4, hits give low values 0.981 | locus YBR023C, strain chs3, hits give low values 0.968 | locus YBR171W, strain sec66, hits give low values 0.965 | locus YBR229C, strain ROT2, hits give low values 0.985 | locus YBR231C, strain swc5, hits give low values 0.983 | locus YBR279W, strain paf1, hits give low values 0.983 | locus YCL011C, strain gbp2, hits give low values 0.985 | locus YCL016C, strain dcc1, hits give low values 0.999 | locus YCL029C, strain bik1, hits give low values 0.998 | locus YCL061C, strain MRC1, hits give low values 0.983 | locus YCL069W, strain vba3, hits give low values 0.955 | locus YCR088W, strain abp1, hits give low values 0.979 | locus YDL005C, strain med2, hits give low values 0.974 | locus YDL035C, strain GPR1, hits give low values 1 | locus YDL040C, strain nat1, hits give low values 0.987 | locus YDL074C, strain BRE1, hits give low values 0.989 | locus YDL101C, strain DUN1, hits give low values 1 | locus YDL134C, strain PPH21, hits give low values 1.03 | locus YDL185W, strain tfp1, hits give low values 0.984 | locus YDL192W, strain arf1, hits give low values 0.991 | locus YDR001C, strain nth1, hits give low values 0.984 | locus YDR069C, strain doa4, hits give low values 0.972 | locus YDR101C, strain arx1, hits give low values 0.988 | locus YDR137W, strain rgp1, hits give low values 0.967 | locus YDR159W, strain sac3, hits give low values 0.972 | locus YDR162C, strain NBP2, hits give low values 1.06 | locus YDR195W, strain ref2 0.955 | locus YDR297W, strain sur2, hits give low values 0.975 | locus YDR318W, strain mcm21, hits give low values 1 | locus YDR334W, strain swr1, hits give low values 0.965 | locus YDR335W, strain msn5, hits give low values 0.97 | locus YDR388W, hits give low values 0.985 | locus YDR392W, strain spt3, hits give low values 0.982 | locus YDR502C, strain sam2, hits give low values 1 | locus YEL003W, strain gim4, hits give low values 0.978 | locus YEL037C, strain rad23, hits give low values 0.982 | locus YEL061C, strain CIN8 (second series), hits give low values 0.95 | locus YEL061C, strain CIN8, hits give low values 1.02 | locus YER015W, strain faa2, hits give low values 0.984 | locus YER016W, strain bim1, hits give low values 0.97 | locus YER110C, hits give low values 0.982 | locus YER111C, strain swi4, hits give low values 0.973 | locus YER155C, strain BEM2 (second series), hits give low values 0.972 | locus YER155C, strain BEM2, hits give low values 0.988 | locus YER167W, strain BCK2, hits give low values 0.998 | locus YFR010W, strain ubp6, hits give low values 0.96 | locus YGL078C, strain dbp3, hits give low values 0.985 | locus YGL086W, strain mad1, hits give low values 0.955 | locus YGL167C, strain pmr1, hits give low values 0.978 | locus YGL173C, strain kem1, hits give low values 0.987 | locus YGL227W, strain vid30, hits give low values 0.979 | locus YGL240W, strain doc1, hits give low values 0.973 | locus YGL248W, strain PDE1, hits give low values 1.03 | locus YGL253W, strain hxk2, hits give low values 0.97 | locus YGR135W, strain pre9, hits give low values 1.01 | locus YGR252W, strain gcn5, hits give low values 1.01 | locus YHR013C, strain ard1, hits give low values 0.977 | locus YHR027C, strain rpn1, hits give low values 1 | locus YHR030C, strain SLT2, hits give low values 0.996 and 0.965 | locus YHR079C, strain IRE1 (second series), hits give low values 0.995 | locus YHR079C, strain IRE1, hits give low values 0.979 | locus YHR094C, strain hxt1, hits give low values 0.978 | locus YHR129C, strain ARP1, hits give low values 1 | locus YHR142W, strain chs7, hits give low values 0.976 | locus YHR200W, strain rpn10, hits give low values 0.992 | locus YIL066C, strain RNR3, hits give low values 1.02 | locus YIL073C, strain SPO22, hits give low values 1.05 | locus YIL125W, strain kgd1, hits give low values 1 | locus YIR030C, strain dcg1, hits give low values 0.987 | locus YJL092W, strain hpr5, hits give low values 0.952 | locus YJL095W, strain BCK1 (second series), hits give low values 0.975 | locus YJL095W, strain BCK1, hits give low values 1.04 and 0.988 | locus YJL115W, strain asf1, hits give low values 0.967 | locus YJL129C, strain trk1, hits give low values 0.956 | locus YJL134W, strain LCB3, hits give low values 0.983 | locus YJL154C, strain vps35, hits give low values 0.981 | locus YJL164C, strain tpk1, hits give low values 0.99 | locus YJL166W, strain qcr8, hits give low values 0.99 | locus YJL168C, strain set2, hits give low values 0.989 | locus YJL187C, strain SWE1 (second series), hits give low values 1.01 | locus YJR043C, strain POL32, hits give low values 1.01
